Assay outcomes deposited in PubChem BioAssay by several laboratories.
Rows were chosen to be rich in hits. Some 2.5% of all compounds tested hit in one or more screens of this group.
TWEAK-Fn14 inh – inhibitors of TWEAK-Fn14 interaction signaling; TWEAK-stimulated Fn14 reporter cells, luciferase luminescence, 8 h; inhibition, % at 10 µM; 360,000 tested, 2% active; AID 1159606; in the data active means inhibition above about 50%
LGR2 antag – blocks bursicon-induced cAMP signaling via Drosophila LGR2; inhibition, % at 9.99 µM; 380,000 tested, 0.35% active; AID 720647; HEK293 LGR2, CRE-luciferase, bursicon-stimulated, 4 h;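 active means drop in luminescence signal, shown as inhibition above about 50% in the replicate tests, limit read from the data, passing the limit was not always enough; inconclusive means probably only some replicates passing the limit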;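 further: agonist challenge used bursicon conditioned medium at about half maximal strength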
EWS-Fli block – inhibitors of EWS/Fli oncoprotein transcriptional activity. A673 NR0B1-luciferase reporter, viability-normalised. AID 651661. inhibition, % at 12.6 µM. 350,000 tested, 0.67% active;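 active means mean inhibition of at least 50% after viability correction, with every replicate also passing that limit; inconclusive means mean reaches 50% but only one of two replicates passes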;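 further: firefly luciferase signal divided by Alamar Blue viability fluorescence both relative to DMSO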
LMP1 NFkB inh – inhibitors of Epstein-Barr LMP1-induced NF-kappaB reporter; 350,000 tested, 0.69% active; LMP1-induced NF-kappaB luciferase reporter cells, luminescence; inhibition, % at 12.5 µM; AID 504558; in the data active means inhibition above about 41%; inconclusive means no clear call, values can overlap the other calls;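 further: 0% = neutral control wells and 100% = reference inhibitor control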
TROY NFkB inh – inhibitors of TROY-dependent NF-kB signaling | Q293 LMP1-TROYcd NF-kB luciferase reporter, 4 h | inhibition, % at 10 µM | 360,000 tested, 0.98% active | AID 1347056;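 active means compounds whose plate-normalised and pattern-corrected inhibition of the luciferase reporter signal at the single screening dose is 50% or more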
An asterisk follows results filed as active; ? = inconclusive; · = no result shown.

SMILES	TWEAK-Fn14 inh	LGR2 antag	EWS-Fli block	LMP1 NFkB inh	TROY NFkB inh
Fc1ccccc1/C=C/c1ccc2ccccc2n1	89*	90*	·	-2	59*
CN(C)CCN1C(=O)c2cccc3cc([N+](=O)[O-])cc(c23)C1=O	-125	·	?	58*	-89
Cc1ccccc1NC(=O)C[C@H]1CC[C@H]2[C@@H](COc3ccc(NC(=O)NC(C)C)cc3C(=O)N2C)O1	·	-10	-5	·	·
CC(C)c1ccc2c(c1)CCC1C(C)(CN)CCCC21C (stereo not given)	-21	1	59*	-1	-18
COc1ccc(C2CC(c3cccs3)=NN2C(=O)CCl)cc1OC (stereo not given)	49	-42	58*	-5	-53
O=C(NC1=NCCS1)c1ccccc1	0	6	-34	-5	-33
Cc1c(-c2ccccn2)c(=O)[nH]n1-c1ccc(F)cc1	51*	30	22	2	30
CC(=O)c1c(C)[nH]c(C(=O)CSc2nnc(-c3ccccc3)o2)c1C	96*	·	·	3	22
COC(=O)Nc1nc2ccc(C(=O)c3cccs3)cc2[nH]1	-18	11	64*	5	-10
COc1ccccc1/C=N/NC(=O)CSc1cc(C)nc2ccccc12	22	9	48	-7	23
CCN1CCC(O)(/C=C/c2ccc(C(C)C)cc2)C(C(=O)/C=C/c2ccc(C(C)C)cc2)C1 (stereo not given)	40	32	56*	-73	-4
CCC(C)NS(=O)(=O)c1ccc(OCC(=O)NCc2ccco2)cc1 (stereo not given)	2	·	·	-5	-17
Cc1cc(N2CCOCC2)c2c(N)c(Br)cc(C)c2n1	13	·	·	63*	19
CC(OC(=O)/C=C/c1cccs1)C(=O)Nc1ccc(S(N)(=O)=O)cc1 (stereo not given)	5	23	0	-2	-5
O=S(=O)(Nc1nc2ccccc2nc1N1CCc2ccccc2C1)c1ccc(Cl)cc1	72*	17	·	-3	24
O=C1CNC[C@@H]2[C@@H](c3ccc(-c4ccccc4F)cc3)[C@@H](CO)N12	·	-6	-9	·	·
COc1cccc(S(=O)(=O)N[C@H]2CC[C@H](CCn3cc(-c4ccc(F)cc4)nn3)O[C@H]2CO)c1	·	19	10	·	·
CCCCCCc1cc2cc(C(=O)Nc3ccc(OC)cc3)c(=O)oc2cc1O	49	41	9	29	9
COc1nn(-c2ccccc2)c(=O)c(Cl)c1Cl	99*	-14	76*	1	74*
COC(=O)c1cccc(NC(=O)c2ccc3c(c2)C(=O)N(C(C)(C)C)C3=O)c1	15	-29	-79	-1	32
COc1ccc2c3c([nH]c2c1)[C@@H](CO)N(C(=O)c1ccc(F)cc1)CC31CN(S(=O)(=O)c2cccs2)C1	·	0	6	·	·
Cc1ccccc1S(=O)(=O)N1CCCCN2[C@H](CO)[C@@H](c3ccc(-c4cccc(F)c4)cc3)[C@@H]2C1	·	5	9	·	·
CCOC(=O)/C(=C\c1ccccc1)C(=O)c1cc(C(C)=O)c(Nc2ccccc2)s1	70*	·	·	53*	34
CCCCOc1ccc(C(=O)Nc2ccc(N3CCN(C(C)=O)CC3)cc2)cc1	40	·	·	21	21
O=C(C[C@@H]1CC[C@H]2[C@@H](COC[C@H](O)CN2S(=O)(=O)c2ccccc2)O1)NCc1ccc(-c2ccccc2)cc1	·	17	20	·	·
SMILES	TWEAK-Fn14 inh	LGR2 antag	EWS-Fli block	LMP1 NFkB inh	TROY NFkB inh
C[C@H]1CN([C@@H](C)CO)C(=O)c2cc(NC(=O)CCC(F)(F)F)ccc2O[C@@H]1CN(C)C(=O)Nc1ccc(F)cc1	·	-9	6	·	·
C[C@H](CO)N1C[C@H](C)[C@H](CN(C)S(C)(=O)=O)OCCCC[C@H](C)Oc2ccc(NS(=O)(=O)c3cn(C)cn3)cc2C1=O	·	-9	-7	·	·
COc1ccccc1C1c2ccc3ccccc3c2Oc2ncn(CCCO)c(=N)c21 (stereo not given)	-18	·	·	2	-4
COc1cc(/C=C/C(=O)OCC(=O)NCc2ccco2)ccc1OC(F)F	-14	-11	-1	2	-4
Cc1ccc(N/C(N)=N/c2nc(CSc3nnc(C)s3)cc(=O)[nH]2)c(C)c1	5	12	69*	15	24
C[C@H](CO)N1C[C@H](C)[C@H](CN(C)S(=O)(=O)c2ccc(F)cc2)Oc2c(NS(=O)(=O)c3ccc(Cl)cc3)cccc2C1=O	·	2	2	·	·
